Targets with a hit are over-represented here; the source holds about 7,900 in all. About 0.6% of all pairs of compound and target were hits. Values without a mark were called inactive.
These targets were tested with Cc1ccc(NC(=O)c2ccc(CN3CC[C@H](N(C)C)C3)c(C(F)(F)F)c2)cc1Nc1nccc(-c2cncnc2)n1 [bafetinib] (assay: log2 fold change, soluble protein after heating vs DMSO (PISA); higher = thermal stabilisation; K562 cells, 10 uM, 30 min; active = over 0.2 and 3.5 SD of the protein, either way, in both replicates (recomputed)).
Procedure, shortened: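 Thermal stability values are relative to control samples and come from duplicates. They are expressed as log2 fold changes. For measurement, K562 cells (2×10^6 cells/mL) received 10 μM compound for 30 min, and aliquots were heated for 3 min over 48°C-58°C, pooled, and extracted at 4°C in PBS with 0.5% NP-40. Soluble protein, the supernatant after 21,000xg for 90 min, was quantified by TMTpro 16plex LC-MS/MS with equalised channel sums.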

UniProt P54922, sequence (P54922 whole entry, looked up): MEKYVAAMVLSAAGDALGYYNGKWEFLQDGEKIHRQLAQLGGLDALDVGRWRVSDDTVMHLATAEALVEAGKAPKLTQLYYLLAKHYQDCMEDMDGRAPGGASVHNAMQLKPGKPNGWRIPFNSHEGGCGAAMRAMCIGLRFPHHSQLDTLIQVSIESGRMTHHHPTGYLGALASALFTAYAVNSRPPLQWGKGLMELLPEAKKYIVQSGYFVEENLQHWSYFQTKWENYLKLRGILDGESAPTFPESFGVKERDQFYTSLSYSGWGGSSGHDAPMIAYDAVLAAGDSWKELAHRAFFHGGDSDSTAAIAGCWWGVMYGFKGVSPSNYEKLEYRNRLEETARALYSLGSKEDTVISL
UniProt Q9Y679, sequence (Q9Y679 whole entry, looked up): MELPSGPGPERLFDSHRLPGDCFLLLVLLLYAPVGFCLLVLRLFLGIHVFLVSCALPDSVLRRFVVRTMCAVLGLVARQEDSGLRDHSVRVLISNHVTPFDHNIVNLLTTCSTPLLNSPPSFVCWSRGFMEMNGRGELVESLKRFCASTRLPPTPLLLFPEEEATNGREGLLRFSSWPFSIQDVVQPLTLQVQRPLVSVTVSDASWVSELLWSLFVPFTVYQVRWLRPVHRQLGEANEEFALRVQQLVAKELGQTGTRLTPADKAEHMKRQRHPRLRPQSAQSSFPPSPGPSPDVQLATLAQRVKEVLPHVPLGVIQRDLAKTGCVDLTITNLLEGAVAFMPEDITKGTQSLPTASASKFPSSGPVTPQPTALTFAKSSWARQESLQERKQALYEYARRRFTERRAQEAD
UniProt O75882, sequence (O75882 whole entry, looked up): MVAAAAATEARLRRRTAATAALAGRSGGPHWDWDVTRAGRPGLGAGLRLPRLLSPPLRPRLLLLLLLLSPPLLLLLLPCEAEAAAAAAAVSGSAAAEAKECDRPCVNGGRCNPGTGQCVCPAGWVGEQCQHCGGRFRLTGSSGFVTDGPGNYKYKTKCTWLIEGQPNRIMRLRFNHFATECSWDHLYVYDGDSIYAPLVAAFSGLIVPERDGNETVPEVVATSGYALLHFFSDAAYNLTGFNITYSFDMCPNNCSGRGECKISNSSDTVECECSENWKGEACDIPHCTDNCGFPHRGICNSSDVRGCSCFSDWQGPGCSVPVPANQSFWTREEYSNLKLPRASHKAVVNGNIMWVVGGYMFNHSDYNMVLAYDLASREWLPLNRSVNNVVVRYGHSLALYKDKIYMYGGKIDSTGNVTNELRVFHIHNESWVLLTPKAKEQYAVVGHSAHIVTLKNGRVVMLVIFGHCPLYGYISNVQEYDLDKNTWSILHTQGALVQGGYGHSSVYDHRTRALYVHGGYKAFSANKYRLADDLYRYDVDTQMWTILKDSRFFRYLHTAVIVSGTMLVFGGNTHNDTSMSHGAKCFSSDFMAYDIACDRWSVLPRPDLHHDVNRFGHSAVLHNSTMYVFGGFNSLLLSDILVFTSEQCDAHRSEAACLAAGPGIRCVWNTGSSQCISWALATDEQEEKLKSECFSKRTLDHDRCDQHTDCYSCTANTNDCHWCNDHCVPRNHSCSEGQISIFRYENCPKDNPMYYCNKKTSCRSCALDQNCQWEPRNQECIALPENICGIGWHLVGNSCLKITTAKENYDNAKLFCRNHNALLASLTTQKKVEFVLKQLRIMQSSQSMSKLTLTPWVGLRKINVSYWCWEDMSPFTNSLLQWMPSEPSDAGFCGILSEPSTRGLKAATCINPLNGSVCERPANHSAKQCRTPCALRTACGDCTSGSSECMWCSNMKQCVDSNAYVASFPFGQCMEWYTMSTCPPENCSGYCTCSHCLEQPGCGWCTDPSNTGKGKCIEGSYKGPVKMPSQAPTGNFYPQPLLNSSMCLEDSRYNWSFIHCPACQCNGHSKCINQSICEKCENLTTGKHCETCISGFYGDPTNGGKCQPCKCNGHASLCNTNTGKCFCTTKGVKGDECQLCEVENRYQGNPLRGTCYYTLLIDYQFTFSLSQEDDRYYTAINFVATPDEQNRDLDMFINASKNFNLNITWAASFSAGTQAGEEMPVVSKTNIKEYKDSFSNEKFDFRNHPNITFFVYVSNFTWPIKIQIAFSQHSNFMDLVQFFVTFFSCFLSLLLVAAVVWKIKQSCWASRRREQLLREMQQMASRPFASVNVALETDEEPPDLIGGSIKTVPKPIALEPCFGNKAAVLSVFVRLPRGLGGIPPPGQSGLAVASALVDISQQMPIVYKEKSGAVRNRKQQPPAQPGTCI
UniProt O00170, sequence (O00170 whole entry, looked up): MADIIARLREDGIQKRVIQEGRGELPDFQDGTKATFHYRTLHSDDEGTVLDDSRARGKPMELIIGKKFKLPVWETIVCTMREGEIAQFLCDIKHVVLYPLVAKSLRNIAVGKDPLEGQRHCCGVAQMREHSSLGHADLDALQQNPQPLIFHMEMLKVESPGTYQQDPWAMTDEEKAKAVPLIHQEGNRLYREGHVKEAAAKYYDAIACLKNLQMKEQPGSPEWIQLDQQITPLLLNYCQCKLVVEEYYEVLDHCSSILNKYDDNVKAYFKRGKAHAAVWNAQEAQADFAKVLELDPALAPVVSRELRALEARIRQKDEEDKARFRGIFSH
UniProt Q96BI3, sequence (Q96BI3 whole entry, looked up): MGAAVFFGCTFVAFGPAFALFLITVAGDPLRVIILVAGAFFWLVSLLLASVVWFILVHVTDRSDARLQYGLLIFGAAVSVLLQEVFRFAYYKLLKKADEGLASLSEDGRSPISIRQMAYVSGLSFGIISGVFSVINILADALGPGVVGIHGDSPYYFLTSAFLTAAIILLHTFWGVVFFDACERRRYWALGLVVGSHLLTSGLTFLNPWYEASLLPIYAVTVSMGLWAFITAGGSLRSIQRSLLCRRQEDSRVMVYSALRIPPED
UniProt Q4L235, sequence (Q4L235 whole entry, looked up): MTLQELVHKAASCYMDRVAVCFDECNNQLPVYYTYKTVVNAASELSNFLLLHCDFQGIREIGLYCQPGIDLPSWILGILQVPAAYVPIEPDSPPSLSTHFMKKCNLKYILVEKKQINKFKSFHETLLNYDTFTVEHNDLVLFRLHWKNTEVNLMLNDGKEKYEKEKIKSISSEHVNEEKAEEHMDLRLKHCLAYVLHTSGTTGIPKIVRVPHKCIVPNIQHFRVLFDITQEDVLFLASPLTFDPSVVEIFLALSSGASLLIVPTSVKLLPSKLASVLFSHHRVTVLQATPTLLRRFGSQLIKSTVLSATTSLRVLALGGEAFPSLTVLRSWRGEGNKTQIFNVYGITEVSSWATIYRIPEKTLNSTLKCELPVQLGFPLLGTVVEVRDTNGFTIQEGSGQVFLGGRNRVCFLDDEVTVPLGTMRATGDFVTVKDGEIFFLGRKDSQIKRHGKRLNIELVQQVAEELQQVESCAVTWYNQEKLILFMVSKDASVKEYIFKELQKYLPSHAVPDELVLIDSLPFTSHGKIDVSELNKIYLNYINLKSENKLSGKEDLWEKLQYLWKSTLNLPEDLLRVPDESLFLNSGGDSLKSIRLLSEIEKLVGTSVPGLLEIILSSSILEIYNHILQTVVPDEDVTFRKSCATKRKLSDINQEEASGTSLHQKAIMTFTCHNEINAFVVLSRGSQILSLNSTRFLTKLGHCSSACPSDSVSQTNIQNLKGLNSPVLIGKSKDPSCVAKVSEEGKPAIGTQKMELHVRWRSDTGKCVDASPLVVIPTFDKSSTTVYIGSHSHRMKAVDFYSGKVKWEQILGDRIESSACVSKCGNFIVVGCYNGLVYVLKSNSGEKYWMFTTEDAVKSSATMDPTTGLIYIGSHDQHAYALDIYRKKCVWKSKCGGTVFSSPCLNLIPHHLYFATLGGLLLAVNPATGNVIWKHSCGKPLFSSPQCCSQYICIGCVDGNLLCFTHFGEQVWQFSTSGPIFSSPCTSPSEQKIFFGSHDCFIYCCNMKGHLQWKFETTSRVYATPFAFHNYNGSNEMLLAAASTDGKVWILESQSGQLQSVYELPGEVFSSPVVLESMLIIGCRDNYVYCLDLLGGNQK
UniProt Q9UKU0, sequence (Q9UKU0 whole entry, looked up): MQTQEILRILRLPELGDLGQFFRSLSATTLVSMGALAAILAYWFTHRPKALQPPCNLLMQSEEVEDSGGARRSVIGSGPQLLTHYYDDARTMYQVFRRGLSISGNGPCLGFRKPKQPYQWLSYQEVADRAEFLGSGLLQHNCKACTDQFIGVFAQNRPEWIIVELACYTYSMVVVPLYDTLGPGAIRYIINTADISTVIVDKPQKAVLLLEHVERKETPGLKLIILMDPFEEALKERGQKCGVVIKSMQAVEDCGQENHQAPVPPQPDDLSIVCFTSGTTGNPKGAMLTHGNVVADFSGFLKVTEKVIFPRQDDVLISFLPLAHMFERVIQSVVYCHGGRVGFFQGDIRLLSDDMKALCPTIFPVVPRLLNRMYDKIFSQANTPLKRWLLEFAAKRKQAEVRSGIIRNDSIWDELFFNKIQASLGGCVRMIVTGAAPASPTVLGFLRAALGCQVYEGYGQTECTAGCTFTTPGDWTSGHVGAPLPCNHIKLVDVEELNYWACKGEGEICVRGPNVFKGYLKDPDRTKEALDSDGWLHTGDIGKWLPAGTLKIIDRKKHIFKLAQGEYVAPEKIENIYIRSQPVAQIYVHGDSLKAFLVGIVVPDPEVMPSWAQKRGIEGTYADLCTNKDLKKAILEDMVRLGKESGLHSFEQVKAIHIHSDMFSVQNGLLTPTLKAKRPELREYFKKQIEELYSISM
UniProt Q562R1, sequence (Q562R1 whole entry, looked up): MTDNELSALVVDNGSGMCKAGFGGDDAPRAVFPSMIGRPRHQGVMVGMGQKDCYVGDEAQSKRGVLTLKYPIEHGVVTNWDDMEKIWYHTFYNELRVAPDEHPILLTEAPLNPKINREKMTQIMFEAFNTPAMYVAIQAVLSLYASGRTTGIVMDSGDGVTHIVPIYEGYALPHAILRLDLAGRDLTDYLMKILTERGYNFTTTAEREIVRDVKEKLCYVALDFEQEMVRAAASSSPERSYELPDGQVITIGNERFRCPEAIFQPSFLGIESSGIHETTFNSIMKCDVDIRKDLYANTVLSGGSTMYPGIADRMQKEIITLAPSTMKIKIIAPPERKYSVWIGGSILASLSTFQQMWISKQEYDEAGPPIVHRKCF

**Q.** With BSCL2 isoform 4 (UniProt Q96G97) as the target, how does the log2 fold change read?
**A.** -0.225

**Q.** ARL3 (UniProt P36405) was tested. Which log2 fold change did it give?
**A.** -0.024

**Q.** How did the log2 fold change turn out when ABCA4 (UniProt P78363) was run?
**A.** -0.025

**Q.** With ALG14 (UniProt Q96F25) as the target, how does the log2 fold change read?
**A.** -0.092

**Q.** AFDN isoform 5 (UniProt P55196) was tested. Which log2 fold change did it give?
**A.** -0.012

**Q.** AP2M1 (UniProt Q96CW1) was tested. Which log2 fold change did it give?
**A.** 0.042

**Q.** For ASB6 (UniProt Q9NWX5), which log2 fold change is on record?
**A.** -0.039

**Q.** ATOX1 (UniProt O00244) was tested. Which log2 fold change did it give?
**A.** -0.02

**Q.** How did the log2 fold change turn out when ADPRH (UniProt P54922) was run?
**A.** 0.082

**Q.** With ADAMTS5 (UniProt Q9UNA0) as the target, how does the log2 fold change read?
**A.** -0.103

**Q.** AASDH (UniProt Q4L235) was tested. Which log2 fold change did it give?
**A.** -0.065

**Q.** How did the log2 fold change turn out when ATP7B (UniProt P35670) was run?
**A.** -0.009

**Q.** ATRN (UniProt O75882) was tested. Which log2 fold change did it give?
**A.** -0.006

**Q.** With BRD3 (UniProt Q15059) as the target, how does the log2 fold change read?
**A.** -0.152

**Q.** Which log2 fold change does the source give for ACP1 (UniProt P24666) here?
**A.** 0.041

**Q.** How did the log2 fold change turn out when BRIP1 (UniProt Q9BX63) was run?
**A.** -0.135

**Q.** With ATXN3 isoform 1 (UniProt P54252) as the target, how does the log2 fold change read?
**A.** 0.03

**Q.** How did the log2 fold change turn out when ARRDC1 (UniProt Q8N5I2) was run?
**A.** 0.014

**Q.** Which log2 fold change does the source give for ACTBL2 (UniProt Q562R1) here?
**A.** 0.113

**Q.** For ADAM15 (UniProt Q13444), which log2 fold change is on record?
**A.** 0.067

**Q.** AIP (UniProt O00170) was tested. Which log2 fold change did it give?
**A.** 0.017

**Q.** Which log2 fold change does the source give for ARHGAP25 isoform 4 (UniProt P42331) here?
**A.** -0.035

**Q.** Which log2 fold change does the source give for ABHD11 (UniProt Q8NFV4) here?
**A.** 0.011

**Q.** For ATF1 (UniProt P18846), which log2 fold change is on record?
**A.** -0.12

**Q.** With ARFIP1 isoform 2 (UniProt P53367) as the target, how does the log2 fold change read?
**A.** -0.281

**Q.** ACSL6 isoform 1 (UniProt Q9UKU0) was tested. Which log2 fold change did it give?
**A.** 0.147

**Q.** Which log2 fold change does the source give for ARGLU1 (UniProt Q9NWB6) here?
**A.** 0.165

**Q.** How did the log2 fold change turn out when BCLAF1 (UniProt Q9NYF8) was run?
**A.** -0.028

**Q.** How did the log2 fold change turn out when B4GALNT1 (UniProt Q00973) was run?
**A.** 0.141

**Q.** Which log2 fold change does the source give for ARFGAP1 (UniProt Q8N6T3) here?
**A.** -0.041

**Q.** Which log2 fold change does the source give for ANK2 (UniProt Q01484) here?
**A.** -0.281

**Q.** With ACTR1B (UniProt P42025) as the target, how does the log2 fold change read?
**A.** -0.062

**Q.** AMD1 (UniProt P17707) was tested. Which log2 fold change did it give?
**A.** 0.091

**Q.** APOH (UniProt P02749) was tested. Which log2 fold change did it give?
**A.** -1.07 (active)

**Q.** With APH1A (UniProt Q96BI3) as the target, how does the log2 fold change read?
**A.** 0.132

**Q.** For AUP1 (UniProt Q9Y679), which log2 fold change is on record?
**A.** -0.023

Reference: the supplement of paper PMC10849652
